Test results taken from PubChem BioAssay (NCI).
The panel holds about 83,000 compounds, 20% with a hit somewhere; the sample as a whole holds those more often.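 Testing used 96-well plates and a 48-hour single-concentration exposure. Example: -40 means 40% of the starting cells died.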 Unmarked numbers belong to inactive results. Activity calls are given as the source filed them. How the source made its calls: active means growth percent below 10; inactive means the rest.

Tests used:
Test in all cases: NCI-60 one-dose screen, 48 h (100 = growth as untreated, 0 = no growth, -100 = all killed)
Details in all cases: 10 µM unless noted
[1] = system: SR leukemia
[2] = system: RPMI-8226 leukemia
[3] = system: OVCAR-8 ovarian
[4] = system: OVCAR-5 ovarian
[5] = system: OVCAR-4 ovarian
[6] = system: SK-OV-3 ovarian
[7] = system: IGROV1 ovarian
[8] = system: HS 578T breast
[9] = system: NCI/ADR-RES ovarian
[10] = system: T-47D breast
[11] = system: BT-549 breast
[12] = system: MDA-MB-435 melanoma
[13] = system: SW-620 colon
[14] = system: MCF7 breast
[15] = system: HCT-116 colon
[16] = system: HCC-2998 colon
[17] = system: KM12 colon
[18] = system: OVCAR-3 ovarian

Nc1c(Cl)cc(/C=C2\C=Cc3ccccc32)cc1Cl
growth [1]: 93.9%
growth [2]: 107%
growth [3]: 104%
growth [4]: 102%
growth [5]: 107%
growth [6]: 102%
growth [7]: 103%
growth [8]: 115%
growth [9]: 101%
growth [10]: 95.6%
growth [11]: 101%
growth [12]: 107%
growth [13]: 111%
growth [14]: 123%
growth [15]: 103%
growth [16]: 98%
growth [17]: 106%

CCOC(=O)C/C(=N\Nc1cc(=O)[nH]c2ccc(C)cc12)C(=O)OCC
growth [1]: 46.4%
growth [2]: 91.3%
growth [3]: 101%
growth [4]: 104%
growth [5]: 106%
growth [6]: 126%
growth [7]: 98%
growth [18]: 101%
growth [8]: 91.8%
growth [9]: 105%
growth [11]: 108%
growth [12]: 98.6%
growth [13]: 94.8%
growth [14]: 94.8%
growth [16]: 102%
growth [17]: 100%

C=CN(C(=O)N1CCN(c2cc3c(cc2F)c(=O)c(C(=O)O)cn3C2CC2)CC1)c1nc(-c2ccccc2)cs1
growth [1]: 86.2%
growth [2]: 93.4%
growth [3]: 91.3%
growth [4]: 102%
growth [5]: 93.1%
growth [6]: 87.8%
growth [7]: 105%
growth [8]: 97.8%
growth [9]: 103%
growth [10]: 78.9%
growth [11]: 101%
growth [12]: 96.4%
growth [13]: 112%
growth [14]: 94.8%
growth [15]: 86%
growth [16]: 103%
growth [17]: 104%

COc1ccc(-c2cc(C(=O)N3N=C(c4ccc(N)cc4)CC3c3ccc(Cl)cc3)c3cc(OC)ccc3n2)cc1 (stereo unspecified)
growth [1]: 20.9%
growth [2]: 20.9%
growth [3]: 56.4%
growth [4]: 76.1%
growth [5]: 53.9%
growth [6]: 89.7%
growth [7]: 39.6%
growth [8]: 87.3%
growth [9]: 14.8%
growth [10]: 66.7%
growth [11]: 29.8%
growth [12]: 9.88% (active)
growth [13]: 35.5%
growth [14]: 38.6%
growth [15]: 1.85% (active)
growth [16]: 83.3%
growth [17]: 52.3%

COc1ccc(C2[C@@H](c3ccccc3)C(=O)N2c2cc(OC)c(OC)c(OC)c2)cc1F (stereo partly specified)
growth [1]: -6.55% (active)
growth [2]: 6.59% (active)
growth [3]: 1.85% (active)
growth [4]: 65.1%
growth [5]: 59%
growth [6]: 4.86% (active)
growth [7]: 18.8%
growth [8]: 31.3%
growth [9]: 11.9%
growth [10]: 61.7%
growth [11]: -2.79% (active)
growth [12]: -23% (active)
growth [13]: 24.2%
growth [14]: 12.5%
growth [15]: 3.36% (active)
growth [16]: 15.1%
growth [17]: 13.2%

C=C[C@@]1(C)CC(=O)[C@@H](C(C)(C)c2cn(C)c3ccc(Br)cc23)C[C@@H]1O[Si](C)(C)C(C)(C)C
growth [1]: 103%
growth [2]: 87.5%
growth [3]: 101%
growth [4]: 106%
growth [5]: 94.2%
growth [6]: 115%
growth [7]: 112%
growth [8]: 112%
growth [9]: 101%
growth [10]: 89.6%
growth [11]: 111%
growth [12]: 101%
growth [13]: 97.3%
growth [14]: 80.1%
growth [15]: 89.7%
growth [16]: 109%
growth [17]: 100%

CC(C)(C)c1ccc(C(=O)N/N=C/c2ccc(O)cc2O)cc1
growth [1]: 19.8%
growth [2]: 28.6%
growth [3]: 17.4%
growth [4]: 34.4%
growth [5]: 22%
growth [6]: 23.2%
growth [7]: 20%
growth [8]: 38.1%
growth [9]: 5.92% (active)
growth [10]: 33.1%
growth [11]: 32%
growth [12]: 34.3%
growth [13]: 30%
growth [14]: 8.44% (active)
growth [15]: 23.4%
growth [16]: 19.4%
growth [17]: 12.5%

O=C(/C=C/c1ccccc1Cl)c1cccc(OCCCCOc2cccc(C(=O)/C=C/c3ccccc3Cl)c2)c1
growth [1]: 81%
growth [2]: -6.16% (active)
growth [3]: 99.9%
growth [4]: 101%
growth [5]: 106%
growth [6]: 100%
growth [7]: 92.8%
growth [8]: 106%
growth [9]: 103%
growth [10]: 91.2%
growth [11]: 116%
growth [12]: 106%
growth [13]: 99%
growth [14]: 51.7%
growth [15]: 50.1%
growth [17]: 101%

COc1ccc(/C=C/C(c2cc(OC)c(OC)c(OC)c2)n2cncn2)cc1O (stereo unspecified)
growth [1]: 5.67% (active)
growth [2]: 19.9%
growth [3]: 16%
growth [4]: 86.5%
growth [5]: 83.5%
growth [6]: 12.7%
growth [7]: 50.5%
growth [8]: 28.5%
growth [9]: 10.8%
growth [10]: 34.4%
growth [11]: 36.6%
growth [12]: -33% (active)
growth [13]: 27.6%
growth [14]: 21.2%
growth [15]: 10.5%
growth [16]: 67.7%
growth [17]: 26.7%

CN(C)c1ccc(/C=N\NC(=O)c2ccc3nc(-c4ccc(Cl)cc4)[nH]c3c2)cc1
growth [1]: 20.7%
growth [2]: 67.4%
growth [3]: 51.3%
growth [4]: 89.2%
growth [5]: 36.4%
growth [6]: 98.3%
growth [7]: 40.2%
growth [8]: 70%
growth [9]: 77%
growth [10]: 59.4%
growth [11]: 106%
growth [12]: 93.9%
growth [13]: 46.3%
growth [14]: 17.4%
growth [15]: 48.6%
growth [16]: 79%
growth [17]: 64.9%

COc1ccc(N=C2NN=C(c3c[nH]c4ccccc34)CS2)cc1OC
growth [1]: 93.6%
growth [2]: 17%
growth [3]: 71.7%
growth [4]: 74.6%
growth [5]: 69.2%
growth [6]: 67.7%
growth [7]: -32.4% (active)
growth [8]: 52.8%
growth [9]: 17.7%
growth [10]: 57.5%
growth [11]: -0.386% (active)
growth [12]: -8.16% (active)
growth [13]: 50.4%
growth [14]: 42.1%
growth [15]: 39.1%
growth [16]: 71.7%
growth [17]: 23.7%

Clc1ccc(Nc2nnc(CNc3ccccc3)c3ccccc23)cc1
growth [1]: -9.19% (active)
growth [2]: 3.35% (active)
growth [3]: 18.3%
growth [4]: 41.4%
growth [5]: 19.3%
growth [6]: 22%
growth [7]: 19.1%
growth [18]: -1.64% (active)
growth [8]: 26.6%
growth [9]: 18.8%
growth [11]: 4.94% (active)
growth [12]: 4.17% (active)
growth [13]: 30.8%
growth [14]: 9.2% (active)
growth [16]: 18.3%
growth [17]: 8.93% (active)

COc1ccc(C=Nc2c(C(=O)Nc3cccc(Cl)c3C)sc3nc(C)c(C(=O)/C=C/c4ccc(OC)cc4)cc23)cc1
growth [1]: 30.8%
growth [2]: 14.9%
growth [3]: 21%
growth [4]: 31.3%
growth [5]: 58.2%
growth [6]: 40.9%
growth [7]: 38.3%
growth [18]: 4.94% (active)
growth [8]: -1.89% (active)
growth [9]: 10.9%
growth [11]: 40%
growth [12]: -65.8% (active)
growth [13]: 12.4%
growth [14]: 11.8%
growth [15]: 23%
growth [17]: 12.4%

CCOC(=O)NC(=S)n1oc(=O)c2ccccc21
growth [1]: 114%
growth [2]: 101%
growth [3]: 102%
growth [4]: 96.6%
growth [5]: 96.5%
growth [6]: 104%
growth [7]: 100%
growth [8]: 104%
growth [9]: 105%
growth [10]: 99.2%
growth [11]: 111%
growth [12]: 101%
growth [13]: 97.5%
growth [14]: 100%
growth [15]: 101%
growth [16]: 101%
growth [17]: 103%

CN(C)c1ccc(CNCCO)cc1
growth [1]: 108%
growth [2]: 84.6%
growth [3]: 90.6%
growth [4]: 67.6%
growth [5]: 112%
growth [6]: 71.4%
growth [7]: 107%
growth [8]: 96%
growth [9]: 103%
growth [10]: 55.5%
growth [11]: 75.7%
growth [12]: 102%
growth [13]: 94.5%
growth [14]: 94%
growth [15]: 72.1%
growth [16]: 109%
growth [17]: 105%

CCOC(=O)c1c(NC(=O)c2ccccc2)sc2c3c(ccc12)OCN(C)C3
growth [1]: -39.6% (active)
growth [2]: -46.2% (active)
growth [3]: 28.5%
growth [4]: -0.612% (active)
growth [5]: 61.8%
growth [6]: 88.5%
growth [7]: 18.6%
growth [18]: 52.1%
growth [8]: 57.9%
growth [9]: 5.26% (active)
growth [11]: 62.2%
growth [12]: -88.5% (active)
growth [13]: -42.3% (active)
growth [14]: -50.6% (active)
growth [16]: -85% (active)
growth [17]: 8.58% (active)

Oc1c(CN2CCC(N3CCOCC3)CC2)cc(Cc2cc(CN3CCC(N4CCOCC4)CC3)c(O)c3ncccc23)c2cccnc12
growth [1]: 20%
growth [2]: 34.8%
growth [3]: 19.6%
growth [4]: 47.3%
growth [5]: 15.4%
growth [6]: 0.924% (active)
growth [7]: 25%
growth [8]: 58.9%
growth [9]: 40.7%
growth [10]: 21.5%
growth [11]: 33.5%
growth [12]: 20.3%
growth [13]: 28.2%
growth [14]: 5.06% (active)
growth [15]: 11.5%
growth [16]: 0.162% (active)
growth [17]: 17.1%

C=C1C(=O)O[C@H]2[C@H]1CC/C(CNC(=O)Cc1c[nH]c3ccccc13)=C\CC[C@@]1(C)O[C@@H]21
growth [1]: -13.6% (active)
growth [2]: -0.862% (active)
growth [3]: 9.54% (active)
growth [4]: 46.2%
growth [5]: 38.2%
growth [6]: 106%
growth [7]: 27.7%
growth [8]: 78.1%
growth [9]: 89.9%
growth [10]: -9.45% (active)
growth [11]: 13.6%
growth [12]: 7.96% (active)
growth [13]: -20.4% (active)
growth [14]: 17.8%
growth [15]: -11.9% (active)
growth [16]: 60.4%
growth [17]: 47.5%
